Source: PubChem BioAssay (NCATS)
Inconclusive results are not listed. Calls of active or inactive are those of the source. Calls follow the shape of the dose curve; as a rule, active = well fitted curve in the direction sought with a large enough effect; inconclusive = small, poorly fitted or top-dose-only effect, or another doubt; inactive = no such curve, though single readings can be large; an effect the other way counts as inactive or inconclusive. Starred links: 1 amine or outer side, 2 acyl side, 3 side chain; linkers in the order of their positions; H or OH if unused. Positions of bridges follow the written chain, without caps; N, C: chain ends. Non-standard residues stand in square brackets, D forms with d. Residues, ends and D or L forms follow the SMILES beside them. Chains are numbered I, II in the order given. Actinocin(9to1) = Cc1c2oc3c(C)ccc(C(=O)[*:1])c3nc-2c(C(=O)[*:2])c(N)c1=O; NMeV = CN[CH](C(=O)O)C(C)C; Sar = CNCC(=O)O

Legend:
[1] = Quantitative High-Throughput drug screen in 47 multiple myeloma cell lines against the NCATS MIPE library collection: INA6_PLB cell viability assay (AID 1918965; also: nearly all actives have a fitted effect of over 55% in size)
How it was run: (§1)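 Approved and investigational drugs from MIPE 4.0 were added by pin tool to 500 cells per well. After 48 hours at 37C, ATP-based CellTiter-Glo luminescence indicated remaining viability.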

[2] = Quantitative High-Throughput drug screen in 47 multiple myeloma cell lines against the NCATS MIPE library collection: JJN3_DSMZ cell viability assay (AID 1918966; also: nearly all actives have a fitted effect of over 50% in size)
How it was run: (§2)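 CellTiter-Glo luminescence (ATP) after 48 h compound exposure, 37C/5% CO2; 500 cells/well; MIPE 4.0 approved/investigational drugs pinned in; DMSO = 100%, media only = 0% viability.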

[3] = Quantitative High-Throughput drug screen in 47 multiple myeloma cell lines against the NCATS MIPE library collection: H1112_PLB cell viability assay (AID 1918967; also: nearly all actives have a fitted effect of over 30% in size)
How it was run: as §2

[4] = Quantitative High-Throughput drug screen in 47 multiple myeloma cell lines against the NCATS MIPE library collection: Karpas25_ECACC cell viability assay (AID 1918968; also: nearly all actives have a fitted effect of over 35% in size)
How it was run: as §2

[5] = Quantitative High-Throughput drug screen in 47 multiple myeloma cell lines against the NCATS MIPE library collection: KMS27_JCRB cell viability assay (AID 1918970); conditions: KMS27 myeloma cells, CellTiter-Glo ATP viability, 48 h; viability (% of DMSO): at 45.8 µM (top of the series); also: nearly all actives have a fitted effect of over 30% in size
How it was run: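 ATP-based viability (CellTiter-Glo luminescence) is measured in cells treated 48 h with approved and investigational drugs at 37 °C. Controls are DMSO-only wells for full viability and media-only wells for none.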

[6] = Quantitative High-Throughput drug screen in 47 multiple myeloma cell lines against the NCATS MIPE library collection: KMS12BM_JCRB cell viability assay (AID 1918971); also: nearly all actives have a fitted effect of over 35% in size
How it was run: (§3)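 Inhibition of cell viability is measured here. Each line was plated at 500 cells per well, treated with MIPE 4.0 drugs, kept 48 hours at 37C, then assayed for ATP content by CellTiter-Glo luminescence.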

[7] = Quantitative High-Throughput drug screen in 47 multiple myeloma cell lines against the NCATS MIPE library collection: KMS12PE_JCRB cell viability assay (AID 1918972); also: nearly all actives have a fitted effect of over 30% in size
How it was run: as §1

[8] = Quantitative High-Throughput drug screen in 47 multiple myeloma cell lines against the NCATS MIPE library collection: KMS20_JCRB cell viability assay (AID 1918973); also: nearly all actives have a fitted effect of over 45% in size
How it was run: as §2

[9] = Quantitative High-Throughput drug screen in 47 multiple myeloma cell lines against the NCATS MIPE library collection: KMS21BM_JCRB cell viability assay (AID 1918974); conditions: ATP luminescence, 48 h; viability: at 45.8 µM (top of the series)
How it was run: as §2

[10] = Quantitative High-Throughput drug screen in 47 multiple myeloma cell lines against the NCATS MIPE library collection: KMS26_JCRB cell viability assay (AID 1918975); also: nearly all actives have a fitted effect of over 45% in size
How it was run: as §3

[11] = Quantitative High-Throughput drug screen in 47 multiple myeloma cell lines against the NCATS MIPE library collection: OCIMY1_PLB cell viability assay (AID 1918979); also: nearly all actives have a fitted effect of over 35% in size
How it was run: (§4)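 MIPE 4.0 approved/investigational drugs; 500 cells/well; 48 h 37 °C humidified 5% CO2; CTG luminescence readout; DMSO = 100%, media = 0% viability.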

[12] = Quantitative High-Throughput drug screen in 47 multiple myeloma cell lines against the NCATS MIPE library collection: MM1S_ATCC cell viability assay (AID 1918980); also: nearly all actives have a fitted effect of over 45% in size
How it was run: as §4

[13] = Quantitative High-Throughput drug screen in 47 multiple myeloma cell lines against the NCATS MIPE library collection: MM1R_ATCC cell viability assay (AID 1918981); also: nearly all actives have a fitted effect of over 35% in size
How it was run: as §4

[14] = Quantitative High-Throughput drug screen in 47 multiple myeloma cell lines against the NCATS MIPE library collection: LP1_DSMZ cell viability assay (AID 1918982); also: nearly all actives have a fitted effect of over 35% in size
How it was run: as §4

[15] = Quantitative High-Throughput drug screen in 47 multiple myeloma cell lines against the NCATS MIPE library collection: KMS28PE_JCRB cell viability assay (AID 1918983); also: nearly all actives have a fitted effect of over 35% in size
How it was run: as §4

[16] = Quantitative High-Throughput drug screen in 47 multiple myeloma cell lines against the NCATS MIPE library collection: L363_DSMZ cell viability assay (AID 1918984); also: nearly all actives have a fitted effect of over 40% in size
How it was run: as §4

[17] = Quantitative High-Throughput drug screen in 47 multiple myeloma cell lines against the NCATS MIPE library collection: KMS34_JCRB cell viability assay (AID 1918985); also: nearly all actives have a fitted effect of over 40% in size
How it was run: as §4

[18] = Quantitative High-Throughput drug screen in 47 multiple myeloma cell lines against the NCATS MIPE library collection: NCIH929_DSMZ cell viability assay (AID 1918978); also: nearly all actives have a fitted effect of over 35% in size
How it was run: as §4

[19] = Quantitative High-Throughput drug screen in 47 multiple myeloma cell lines against the NCATS MIPE library collection: MMM1_PLB cell viability assay (AID 1918976); also: nearly all actives have a fitted effect of over 35% in size
How it was run: as §4

[20] = Quantitative High-Throughput drug screen in 47 multiple myeloma cell lines against the NCATS MIPE library collection: MOLP8_DSMZ cell viability assay (AID 1918977); also: nearly all actives have a fitted effect of over 45% in size
How it was run: as §4
Potency is read from the fitted curve at half-maximal effect.

Row | Structure (SMILES) | Potency [1] | Potency [2] | Potency [3] | Potency [4] | Potency [5] | Potency [6] | Potency [7] | Potency [8] | Potency [9] | Potency [10] | Potency [11] | Potency [12] | Potency [13] | Potency [14] | Potency [15] | Potency [16] | Potency [17] | Potency [18] | Potency [19] | Potency [20]
1 | Cc1c2oc3c(C)ccc(C(=O)NC4C(=O)NC(C(C)C)C(=O)N5CCCC5C(=O)N(C)CC(=O)N(C)C(C(C)C)C(=O)OC4C)c3nc-2c(C(=O)NC2C(=O)NC(C(C)C)C(=O)N3CCCC3C(=O)N(C)CC(=O)N(C)C(C(C)C)C(=O)OC2C)c(N)c1=O (configuration not stated) (I: TVP[Sar][NMeV] / II: TVP[Sar][NMeV]; ester I:1-I:C, II:1-II:C; linker I:N-II:N via Actinocin(9to1); configuration not given here) | inactive | inactive | inactive | inactive | inactive | inactive | inactive | inactive | inactive | inactive | inactive | inactive | inactive | inactive | inactive | inactive | inactive |  |  | 
2 | COc1cc([C@@H]2c3cc4c(cc3[C@@H](O[C@@H]3O[C@@H]5CO[C@@H](c6cccs6)O[C@@H]5[C@H](O)[C@@H]3O)[C@H]3COC(=O)[C@H]23)OCO4)cc(OC)c1O | 46.9 nM (active) | 13200 nM (active) | 590 nM (active) | 1870 nM (active) | 132 nM (active) | 1320 nM (active) | 1320 nM (active) | 418 nM (active) | 1870 nM (active) | 16600 nM (active) | 8330 nM (active) | 59 nM (active) | 74.3 nM (active) |  | 2640 nM (active) | 833 nM (active) | 1870 nM (active) | 14800 nM (active) |  | 
3 | CCC(C=C[C@@H]1OC(=O)C=C[C@H]1C)=C[C@H](C)CC=CC(C)=C[C@@H](C)C(=O)[C@@H](C)[C@H](O)[C@@H](C)CC(C)=CC(=O)O | 15.6 nM (active) | 22 nM (active) | 39.2 nM (active) | 19.6 nM (active) | 9.8 nM (active) | 19.6 nM (active) | 19.6 nM (active) | 8.8 nM (active) |  | 31.1 nM (active) | 27.7 nM (active) | 15.6 nM (active) | 9.8 nM (active) | 27.7 nM (active) | 24.7 nM (active) | 7.8 nM (active) | 22 nM (active) | 19.6 nM (active) | 27.7 nM (active) | 19.6 nM (active)
4 | COc1ccc(C[C@@H](C)[C@@H](C)Cc2ccc(OC)c(OC)c2)cc1OC | 662 nM (active) | 833 nM (active) | 296 nM (active) | 662 nM (active) | 166 nM (active) | 662 nM (active) | 372 nM (active) | 2350 nM (active) |  | 590 nM (active) |  |  | 1050 nM (active) |  | 332 nM (active) | 166 nM (active) |  | 1870 nM (active) | 5900 nM (active) | 2960 nM (active)
5 | CCNC(=O)Nc1ccc(-c2nc3c(c(N4CCOC[C@H]4C)n2)CCN(C2COC2)C3)cc1 | 2090 nM (active) | 833 nM (active) | 590 nM (active) | 935 nM (active) | 590 nM (active) | 1180 nM (active) | 5260 nM (active) |  | 2350 nM (active) | 1660 nM (active) | 469 nM (active) | 1050 nM (active) | 1050 nM (active) | 37.2 nM (active) | 833 nM (active) | 209 nM (active) | 1050 nM (active) | 526 nM (active) | 418 nM (active) | 833 nM (active)
6 | CC(C=CC(=O)NO)=C[C@@H](C)C(=O)c1ccc(N(C)C)cc1 | 83.3 nM (active) | 187 nM (active) | 372 nM (active) | 264 nM (active) | 264 nM (active) | 264 nM (active) | 235 nM (active) | 148 nM (active) | 166 nM (active) | 264 nM (active) | 372 nM (active) | 187 nM (active) | 132 nM (active) |  | 296 nM (active) | 132 nM (active) | 83.3 nM (active) | 296 nM (active) |  | 
7 | OCCNC1CCCc2c1[nH]c1ccc(-c3ccccc3)cc21 (configuration not stated) | 7430 nM (active) | 23500 nM (active) | 20900 nM (active) | 9350 nM (active) | 23500 nM (active) | 37200 nM (active) | 8330 nM (active) | 5260 nM (active) |  | 20900 nM (active) | 26400 nM (active) | 20900 nM (active) | 20900 nM (active) |  | 23500 nM (active) | 9350 nM (active) |  | 13200 nM (active) | 20900 nM (active) | 
8 | C[C@@]12C(=O)OC(=O)[C@@]1(C)C1CCC2O1 | 2640 nM (active) | 662 nM (active) | 3720 nM (active) | 1180 nM (active) | 2090 nM (active) | 1660 nM (active) | 1870 nM (active) | 2640 nM (active) |  | 2090 nM (active) | 5260 nM (active) | 1660 nM (active) | 2350 nM (active) | 3720 nM (active) | 2350 nM (active) | 3720 nM (active) | 833 nM (active) |  |  | 3720 nM (active)
